# Measured values taken from ChEMBL document CHEMBL4513146, “CO-ADD screening of Karazin Kharkiv National University (Ukraine) compounds”.
# Potency and affinity values are given separately.
# System: Klebsiella pneumoniae
# Conditions: Concentration 32 ug.mL-1;; ASSAY_TEST Inhibition of Bacterial Growth; detection method Absorption (OD600); MEDIA CAMHB; plate type 384well; NBS; CORNING #3640; time 18 hr
row,Compound,Inhibition [%]
1,CCCCOc1ccc(-c2cc3c4nnc(SCC(=O)Nc5cc(C)ccc5OC)n4ccn3n2)cc1,-4.93
2,O=C(Cn1nc2c(SC3CCCCC3)nccn2c1=O)Nc1cccc(Br)c1,-4.59
3,Cc1cc2nn(CC(=O)Nc3ccc(F)cc3F)c(=O)n2c(Nc2ccc(F)c(C)c2)n1,11.68
4,Cc1nnc2c(=O)n(CC(=O)Nc3ccc(Cl)cc3)c3ccccc3n12,4.43
5,CCOc1ccc(NC(=O)CSc2nnc3c(=O)n(-c4ccc(OCC)cc4)ccn23)cc1,13.96
6,COc1ccc(NC(=O)Cn2nc3nc(N4CCCCCC4)ccn3c2=O)cc1Cl,8.5
7,O=C(Cn1nc2ccc(SC3CCCCC3)nn2c1=O)NCc1ccc(Cl)cc1,12.01
8,Cc1ccc(-n2ccn3c(=O)n(Cc4ccccc4)nc3c2=O)cc1C,-0.96
9,CCCn1c(=O)c2sccc2n2c(=O)n(CC(=O)c3cccc(OC)c3)nc12,7.12
10,COc1cccc(Sc2nc3ccccc3n3c(=O)n(CC(=O)Nc4ccc(C)cc4)nc23)c1,9.1
11,COc1ccc(NC(=O)Cn2nc3c(N4CCCC4)nccn3c2=O)cc1,6.93
12,O=C(Cn1nc2c3sccc3ncn2c1=O)Nc1ccc2c(c1)OCO2,-3.23
13,O=c1c2sccc2n2c(=O)n(Cc3cccc(F)c3)nc2n1Cc1cccs1,-6.06
14,Cc1cc(C)c(NC(=O)Cn2nc3c(SC4CCCCC4)nccn3c2=O)c(C)c1,10.47
15,O=C(CSc1nnc2n(CC3CCCO3)c(=O)c3sccc3n12)Nc1ccc(F)cc1Cl (stereo unspecified),1.23
16,COc1cccc(-n2ccn3c(SCc4ccc(Cl)cc4)nnc3c2=O)c1,9.45
17,Cc1ccc(NC(=O)Cn2nc3c(SC4CCCCC4)nccn3c2=O)cc1,5.75
18,COc1ccc(NC(=O)C(C)Sc2nnc3c(=O)n(-c4ccc(C)c(C)c4)ccn23)cc1 (stereo unspecified),12.32
19,Cc1ccc(-c2cc3c4nn(CC(=O)Nc5ccccc5Br)c(=O)n4ccn3n2)cc1C,18.24
20,Cc1nnc2ccc(S(=O)(=O)N(Cc3ccccc3)c3ccc(F)cc3)cn12,4.54
21,COc1cccc(Sc2nc3ccccc3n3c(=O)n(CC(=O)Nc4ccc(C)c(C)c4)nc23)c1,5.05
22,Cc1cc(C)cc(Oc2nc3ccccc3n3c(=O)n(CC(=O)Nc4ccc5c(c4)OCO5)nc23)c1,6.8
23,O=C(CSc1nnc2c(=O)n(-c3cccc(F)c3)ccn12)Nc1ccc(Br)cc1,9.48
24,CSc1ccc(CNC(=O)Cn2nc3c(Oc4ccccc4)nccn3c2=O)cc1,13.75
25,COc1ccc(-c2cc3c4nn(CC(=O)Nc5cc(OC)ccc5OC)c(=O)n4ccn3n2)cc1,11.83
26,O=C(Cn1nc2c(SC3CCCCC3)nccn2c1=O)Nc1ccc(Cl)cc1F,10.76

# System: Candida albicans
# Conditions: Concentration 32 ug.mL-1; ASSAY_TEST Inhibition of Fungal Growth; detection method Absorption (OD530)
row,Compound,Inhibition [%]
1,CCN(C(=O)CSc1nnc2c3cc(-c4ccc(OC)cc4)nn3ccn12)c1ccccc1,2.01
2,COc1ccc(NC(=O)c2ccc3nn(CC(=O)N4CCN(c5ccccc5)CC4)c(=O)n3c2)cc1,1.58
3,COc1ccc(N2CCN(C(=O)Cn3nc4c(Oc5ccc(C)cc5)nccn4c3=O)CC2)cc1,1.27
4,CC1CCCN(c2nccn3c(=O)n(CC(=O)Nc4ccc(Br)cc4F)nc23)C1 (stereo unspecified),5.05
5,Cc1cc(C)cc(N(Cc2cccc(F)c2)S(=O)(=O)c2cccn3c(C)nnc23)c1,2.81
6,Cc1cc(C)cc(NC(=O)Cn2nc3c4cc(-c5ccc(Cl)cc5)nn4ccn3c2=O)c1,6.87
7,O=C(CSc1nnc2c(=O)n(-c3ccc(F)cc3)ccn12)N1CCN(c2ccccc2F)CC1,5.18
8,CCc1ccc(N(Cc2ccc(C)cc2)S(=O)(=O)c2cccn3c(C)nnc23)cc1,0.84
9,CCCc1nnc2c(=O)n(CC(=O)Nc3ccc(Br)cc3)c3ccccc3n12,0.11
10,COc1ccccc1Cn1c(=O)c2sccc2n2c(=O)n(Cc3c(F)cccc3Cl)nc12,-2.27
11,O=c1n(Cc2nc(-c3ccc4c(c3)OCO4)no2)nc2ccc(-c3ccccc3)nn12,6.34
12,CCc1nnc2c(SCC(=O)NCc3ccccc3Cl)nc3ccccc3n12,1.39
13,COc1cccc(Sc2nc3ccccc3n3c(=O)n(CC(=O)N4CCCc5ccccc54)nc23)c1,0.71
14,CCOc1ccc(-n2ccn3c(SCC(=O)Nc4ccc(F)cc4F)nnc3c2=O)cc1,3.41
15,CCCCOc1ccc(-c2cc3c4nnc(SCC(=O)Nc5cc(C)ccc5OC)n4ccn3n2)cc1,45.46
16,O=C(Cn1nc2c(SC3CCCCC3)nccn2c1=O)Nc1cccc(Br)c1,26.25
17,Cc1cc2nn(CC(=O)Nc3ccc(F)cc3F)c(=O)n2c(Nc2ccc(F)c(C)c2)n1,11.92
18,Cc1nnc2c(=O)n(CC(=O)Nc3ccc(Cl)cc3)c3ccccc3n12,-0.59
19,CCOc1ccc(NC(=O)CSc2nnc3c(=O)n(-c4ccc(OCC)cc4)ccn23)cc1,2.39
20,COc1ccc(NC(=O)Cn2nc3nc(N4CCCCCC4)ccn3c2=O)cc1Cl,2.73

row,Compound,Inhibition [%]
1,O=C(Cn1nc2ccc(SC3CCCCC3)nn2c1=O)NCc1ccc(Cl)cc1,5.78
2,Cc1ccc(-n2ccn3c(=O)n(Cc4ccccc4)nc3c2=O)cc1C,0.88
3,CCCn1c(=O)c2sccc2n2c(=O)n(CC(=O)c3cccc(OC)c3)nc12,6.53
4,COc1cccc(Sc2nc3ccccc3n3c(=O)n(CC(=O)Nc4ccc(C)cc4)nc23)c1,4.31
5,COc1ccc(NC(=O)Cn2nc3c(N4CCCC4)nccn3c2=O)cc1,1.38
6,O=C(Cn1nc2c3sccc3ncn2c1=O)Nc1ccc2c(c1)OCO2,1.42
7,O=c1c2sccc2n2c(=O)n(Cc3cccc(F)c3)nc2n1Cc1cccs1,36.13
8,Cc1cc(C)c(NC(=O)Cn2nc3c(SC4CCCCC4)nccn3c2=O)c(C)c1,13.47
9,O=C(CSc1nnc2n(CC3CCCO3)c(=O)c3sccc3n12)Nc1ccc(F)cc1Cl (stereo unspecified),-2.01
10,COc1cccc(-n2ccn3c(SCc4ccc(Cl)cc4)nnc3c2=O)c1,2.03
11,Cc1ccc(NC(=O)Cn2nc3c(SC4CCCCC4)nccn3c2=O)cc1,-2.16
12,COc1ccc(NC(=O)C(C)Sc2nnc3c(=O)n(-c4ccc(C)c(C)c4)ccn23)cc1 (stereo unspecified),-1.2
13,Cc1ccc(-c2cc3c4nn(CC(=O)Nc5ccccc5Br)c(=O)n4ccn3n2)cc1C,-0.22
14,Cc1nnc2ccc(S(=O)(=O)N(Cc3ccccc3)c3ccc(F)cc3)cn12,1.53
15,COc1cccc(Sc2nc3ccccc3n3c(=O)n(CC(=O)Nc4ccc(C)c(C)c4)nc23)c1,20.61
16,Cc1cc(C)cc(Oc2nc3ccccc3n3c(=O)n(CC(=O)Nc4ccc5c(c4)OCO5)nc23)c1,46.24
17,O=C(CSc1nnc2c(=O)n(-c3cccc(F)c3)ccn12)Nc1ccc(Br)cc1,6.65
18,CSc1ccc(CNC(=O)Cn2nc3c(Oc4ccccc4)nccn3c2=O)cc1,0.62
19,COc1ccc(-c2cc3c4nn(CC(=O)Nc5cc(OC)ccc5OC)c(=O)n4ccn3n2)cc1,1.43
20,O=C(Cn1nc2c(SC3CCCCC3)nccn2c1=O)Nc1ccc(Cl)cc1F,1.51
